# Experimental data: the supplement of paper PMC4466140
# B1: unnamed (peptide)
# chain: PVLPPPRSPNRPTLS
# B2: unnamed (peptide)
# chain: GQYRRTIVIPRRFFT
# Legend:
# Assay in all cases: SPOT peptide array binding signal intensity (averaged, normalized) (arbitrary units (background-subtracted, floor 0; scale differs between SH3 domains)); higher = stronger binding of the SH3 domain to the peptide
# [1] = molecular target: AgAbp1
# Protocol: (§1)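 GST-tagged SH3 domains from S. cerevisiae (Sc), A. gossypii (Ag), C. albicans (Ca) and S. pombe (Sp) were incubated at 10 ug/ml overnight at 4 C on cellulose SPOT membranes carrying 292 synthetic 15-mer peptides mined from the S. cerevisiae proteome (cysteines replaced by serines). Binding was detected with anti-GST antibody, HRP secondary and chemiluminescence, quantified with Genespotter, and reported as normalized spot intensities averaged over biological replicates.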
# [2] = molecular target: AgBbc1
# Protocol: as §1
# [3] = molecular target: AgBem1-D1
# Protocol: as §1
# [4] = molecular target: AgBzz1-D1
# Protocol: as §1
# [5] = molecular target: AgBzz1-D2
# Protocol: as §1
# [6] = molecular target: AgCyk3
# Protocol: as §1
# [7] = molecular target: AgFus1
# Protocol: as §1
# [8] = molecular target: AgHof1
# Protocol: as §1
# [9] = molecular target: AgHse1
# Protocol: as §1
# [10] = molecular target: AgLsb1
# Protocol: as §1
# [11] = molecular target: AgLsb4
# Protocol: as §1
# [12] = molecular target: AgMyo5
# Protocol: as §1
# [13] = molecular target: AgNbp2
# Protocol: as §1
# [14] = molecular target: AgRvs167
# Protocol: as §1
# [15] = molecular target: AgSho1
# Protocol: as §1
# [16] = molecular target: AgSla1-D1-D2
# Protocol: as §1
# [17] = molecular target: AgSla1-D3
# Protocol: as §1
# [18] = molecular target: CaAbp1-D1
# Protocol: as §1
# [19] = molecular target: CaAbp1-D2
# Protocol: as §1
# [20] = molecular target: CaBbc1
# Protocol: as §1
# [21] = molecular target: CaBem1-D1
# Protocol: as §1
# [22] = molecular target: CaBzz1-D1
# Protocol: as §1
# [23] = molecular target: CaBzz1-D2
# Protocol: as §1
# [24] = molecular target: CaCyk3
# Protocol: as §1
# [25] = molecular target: CaFus1
# Protocol: as §1
# [26] = molecular target: CaHof1
# Protocol: as §1
# [27] = molecular target: CaHse1
# Protocol: as §1
# [28] = molecular target: CaLsb1
# Protocol: as §1
# [29] = molecular target: CaLsb4
# Protocol: as §1
# [30] = molecular target: CaMyo5
# Protocol: as §1
# [31] = molecular target: CaNbp2
# Protocol: as §1
# [32] = molecular target: CaRvs167
# Protocol: as §1
# [33] = molecular target: CaRvs167-3
# Protocol: as §1
# [34] = molecular target: CaSho1
# Protocol: as §1
# [35] = molecular target: CaSla1-D1-D2
# Protocol: as §1
# [36] = molecular target: CaSla1-D3
# Protocol: as §1
# [37] = molecular target: ScAbp1
# Protocol: as §1
# [38] = molecular target: ScBbc1
# Protocol: as §1
# [39] = molecular target: ScBem1-D1
# Protocol: as §1
# [40] = molecular target: ScBzz1-D1
# Protocol: as §1
# [41] = molecular target: ScBzz1-D2
# Protocol: as §1
# [42] = molecular target: ScCyk3
# Protocol: as §1
# [43] = molecular target: ScFus1
# Protocol: as §1
# [44] = molecular target: ScHof1
# Protocol: as §1
# [45] = molecular target: ScHse1
# Protocol: as §1
# [46] = molecular target: ScLsb1
# Protocol: as §1
# [47] = molecular target: ScLsb2
# Protocol: as §1
# [48] = molecular target: ScLsb3
# Protocol: as §1
# [49] = molecular target: ScLsb4
# Protocol: as §1
# [50] = molecular target: ScMyo3
# Protocol: as §1
# [51] = molecular target: ScMyo5
# Protocol: as §1
# [52] = molecular target: ScNbp2
# Protocol: as §1
# [53] = molecular target: ScPex13
# Protocol: as §1
# [54] = molecular target: ScRvs167
# Protocol: as §1
# [55] = molecular target: ScSho1
# Protocol: as §1
# [56] = molecular target: ScSla1-D1-D2
# Protocol: as §1
# [57] = molecular target: ScSla1-D3
# Protocol: as §1
# [58] = molecular target: SpAbp1-D1
# Protocol: as §1
# [59] = molecular target: SpBbc1
# Protocol: as §1
# [60] = molecular target: SpBzz1-D1
# Protocol: as §1
# [61] = molecular target: SpBzz1-D2
# Protocol: as §1
# [62] = molecular target: SpCyk3
# Protocol: as §1
# [63] = molecular target: SpHof1
# Protocol: as §1
# [64] = molecular target: SpHof1-2
# Protocol: as §1
# [65] = molecular target: SpHof1-3
# Protocol: as §1
# [66] = molecular target: SpHse1
# Protocol: as §1
# [67] = molecular target: SpLsb1
# Protocol: as §1
# [68] = molecular target: SpLsb4
# Protocol: as §1
# [69] = molecular target: SpMyo1
# Protocol: as §1
# [70] = molecular target: SpNbp2
# Protocol: as §1
# [71] = molecular target: SpPex13
# Protocol: as §1
# [72] = molecular target: SpRvs167
# Protocol: as §1
# [73] = molecular target: SpSla1-D1-D2
# Protocol: as §1
# [74] = molecular target: SpSla1-D3
# Protocol: as §1
binder,measurement,setting,value
B1,SPOT peptide array binding signal intensity,[1],24
same,SPOT peptide array binding signal intensity,[2],700
same,SPOT peptide array binding signal intensity,[3],43
same,SPOT peptide array binding signal intensity,[4],20
same,SPOT peptide array binding signal intensity,[5],1
same,SPOT peptide array binding signal intensity,[6],≤ 0
same,SPOT peptide array binding signal intensity,[7],≤ 0
same,SPOT peptide array binding signal intensity,[8],9
same,SPOT peptide array binding signal intensity,[9],≤ 0
same,SPOT peptide array binding signal intensity,[10],1
same,SPOT peptide array binding signal intensity,[11],369
same,SPOT peptide array binding signal intensity,[12],15.5
same,SPOT peptide array binding signal intensity,[13],1.5
same,SPOT peptide array binding signal intensity,[14],5.67
same,SPOT peptide array binding signal intensity,[15],≤ 0
same,SPOT peptide array binding signal intensity,[16],≤ 0
same,SPOT peptide array binding signal intensity,[17],0.5
same,SPOT peptide array binding signal intensity,[18],418
same,SPOT peptide array binding signal intensity,[19],79
same,SPOT peptide array binding signal intensity,[20],1660
same,SPOT peptide array binding signal intensity,[21],31
same,SPOT peptide array binding signal intensity,[22],264
same,SPOT peptide array binding signal intensity,[23],56
same,SPOT peptide array binding signal intensity,[24],67
same,SPOT peptide array binding signal intensity,[25],≤ 0
same,SPOT peptide array binding signal intensity,[26],2
same,SPOT peptide array binding signal intensity,[27],1.5
same,SPOT peptide array binding signal intensity,[28],≤ 0
same,SPOT peptide array binding signal intensity,[29],1570
same,SPOT peptide array binding signal intensity,[30],2.5
same,SPOT peptide array binding signal intensity,[31],126
same,SPOT peptide array binding signal intensity,[32],114
same,SPOT peptide array binding signal intensity,[33],16.5
same,SPOT peptide array binding signal intensity,[34],≤ 0
same,SPOT peptide array binding signal intensity,[35],110
same,SPOT peptide array binding signal intensity,[36],≤ 0
same,SPOT peptide array binding signal intensity,[37],47.5
same,SPOT peptide array binding signal intensity,[38],186
same,SPOT peptide array binding signal intensity,[39],3.5
same,SPOT peptide array binding signal intensity,[40],20
same,SPOT peptide array binding signal intensity,[41],10
same,SPOT peptide array binding signal intensity,[42],≤ 0
same,SPOT peptide array binding signal intensity,[43],≤ 0
same,SPOT peptide array binding signal intensity,[44],63
same,SPOT peptide array binding signal intensity,[45],≤ 0
same,SPOT peptide array binding signal intensity,[46],284
same,SPOT peptide array binding signal intensity,[47],4
same,SPOT peptide array binding signal intensity,[48],4370
same,SPOT peptide array binding signal intensity,[49],372
same,SPOT peptide array binding signal intensity,[50],150
same,SPOT peptide array binding signal intensity,[51],14.5
same,SPOT peptide array binding signal intensity,[52],16
same,SPOT peptide array binding signal intensity,[53],47
same,SPOT peptide array binding signal intensity,[54],1120
same,SPOT peptide array binding signal intensity,[55],7
same,SPOT peptide array binding signal intensity,[56],483
same,SPOT peptide array binding signal intensity,[57],12.5
same,SPOT peptide array binding signal intensity,[58],70
same,SPOT peptide array binding signal intensity,[59],26
same,SPOT peptide array binding signal intensity,[60],295
B2,SPOT peptide array binding signal intensity,[1],24.5
same,SPOT peptide array binding signal intensity,[2],25.5
same,SPOT peptide array binding signal intensity,[3],52
same,SPOT peptide array binding signal intensity,[4],42.5
same,SPOT peptide array binding signal intensity,[5],21
same,SPOT peptide array binding signal intensity,[6],42.5
same,SPOT peptide array binding signal intensity,[7],619
same,SPOT peptide array binding signal intensity,[8],68
same,SPOT peptide array binding signal intensity,[9],478
same,SPOT peptide array binding signal intensity,[10],10
same,SPOT peptide array binding signal intensity,[11],211
same,SPOT peptide array binding signal intensity,[12],2.25
same,SPOT peptide array binding signal intensity,[13],56.5
same,SPOT peptide array binding signal intensity,[14],14.8
same,SPOT peptide array binding signal intensity,[15],255
same,SPOT peptide array binding signal intensity,[16],763
same,SPOT peptide array binding signal intensity,[17],11
same,SPOT peptide array binding signal intensity,[18],168
same,SPOT peptide array binding signal intensity,[19],172
same,SPOT peptide array binding signal intensity,[20],128
same,SPOT peptide array binding signal intensity,[21],24.5
same,SPOT peptide array binding signal intensity,[22],60
same,SPOT peptide array binding signal intensity,[23],45
same,SPOT peptide array binding signal intensity,[24],81
same,SPOT peptide array binding signal intensity,[25],2340
same,SPOT peptide array binding signal intensity,[26],5
same,SPOT peptide array binding signal intensity,[27],45.8
same,SPOT peptide array binding signal intensity,[28],7
same,SPOT peptide array binding signal intensity,[29],94.5
same,SPOT peptide array binding signal intensity,[30],46.5
same,SPOT peptide array binding signal intensity,[31],564
same,SPOT peptide array binding signal intensity,[32],191
same,SPOT peptide array binding signal intensity,[33],1390
same,SPOT peptide array binding signal intensity,[34],1460
same,SPOT peptide array binding signal intensity,[35],60
same,SPOT peptide array binding signal intensity,[36],89.8
same,SPOT peptide array binding signal intensity,[37],71
same,SPOT peptide array binding signal intensity,[38],2.5
same,SPOT peptide array binding signal intensity,[39],9
same,SPOT peptide array binding signal intensity,[40],17.5
same,SPOT peptide array binding signal intensity,[41],78
same,SPOT peptide array binding signal intensity,[42],108
same,SPOT peptide array binding signal intensity,[43],898
same,SPOT peptide array binding signal intensity,[44],4.75
same,SPOT peptide array binding signal intensity,[45],995
same,SPOT peptide array binding signal intensity,[46],10.2
same,SPOT peptide array binding signal intensity,[47],29
same,SPOT peptide array binding signal intensity,[48],210
same,SPOT peptide array binding signal intensity,[49],33
same,SPOT peptide array binding signal intensity,[50],12.5
same,SPOT peptide array binding signal intensity,[51],10
same,SPOT peptide array binding signal intensity,[52],346
same,SPOT peptide array binding signal intensity,[53],15.2
same,SPOT peptide array binding signal intensity,[54],69.3
same,SPOT peptide array binding signal intensity,[55],1020
same,SPOT peptide array binding signal intensity,[56],205
same,SPOT peptide array binding signal intensity,[57],54.5
same,SPOT peptide array binding signal intensity,[58],242
same,SPOT peptide array binding signal intensity,[59],12.5
same,SPOT peptide array binding signal intensity,[60],107
same,SPOT peptide array binding signal intensity,[61],4.5
same,SPOT peptide array binding signal intensity,[62],21
same,SPOT peptide array binding signal intensity,[63],186
same,SPOT peptide array binding signal intensity,[64],50
same,SPOT peptide array binding signal intensity,[65],321
same,SPOT peptide array binding signal intensity,[66],573
same,SPOT peptide array binding signal intensity,[67],5
same,SPOT peptide array binding signal intensity,[68],131
same,SPOT peptide array binding signal intensity,[69],4.75
same,SPOT peptide array binding signal intensity,[70],287
same,SPOT peptide array binding signal intensity,[71],79.5
same,SPOT peptide array binding signal intensity,[72],43
same,SPOT peptide array binding signal intensity,[73],6
same,SPOT peptide array binding signal intensity,[74],47
